# Inconclusive results are not listed. Entries that show only a call come without a potency. Some compounds were tested as several samples or in several runs, with calls that do not always agree. Calls of active or inactive are those of the source. The call rests on the fitted dose curve; in most records, active means well fitted activation curve with a large enough effect in the repeat runs; inconclusive means weak or mixed curves; inactive means flat fitted curve, though single readings scatter.
# Assay: A CellTox Green Cytotoxicity Assay to monitor cytotoxicity in HepG2 cells - 16 hour (AID 1224876); further: nearly all actives have a fitted effect of over 45% in size
# Conditions: CellTox Green fluorescence; series mostly up to 76.8 µM
# Summary of the method: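 Real-time cytotoxicity: fluorescence of a cell-impermeant cyanine dye binding DNA of dead HepG2 cells, measured repeatedly (0–40 h) during compound exposure at 37 C. Cells seeded 600/well with reagent, dosed after 5 h.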
# Potency means the concentration at half of the fitted maximal effect.
row,SMILES,Potency
1,O=C1CN(/N=C/c2ccc([N+](=O)[O-])o2)C(=O)N1,inactive
2,CCCC(CCC)C(=O)O,inactive
3,CCCCC1C(=O)N(c2ccccc2)N(c2ccccc2)C1=O,inactive
4,OC(Cn1cncn1)(Cn1cncn1)c1ccc(F)cc1F,inactive
5,CCCNC(=O)NS(=O)(=O)c1ccc(Cl)cc1,inactive
6,O=C(O)CS,inactive
7,O=NO,inactive
8,CC(O)C(=O)O (stereo not drawn),inactive
9,Cn1cc[nH]c1=S,inactive
10,CCCCOC(=O)CC(CC(=O)OCCCC)(OC(C)=O)C(=O)OCCCC,inactive
11,CC(=O)OCC(COC(C)=O)OC(C)=O,inactive
12,O=C(O)c1cccc([N+](=O)[O-])c1,inactive
13,Cc1noc(NS(=O)(=O)c2ccc(N)cc2)c1C,inactive
14,Nc1ccc(C(=O)O)cc1,inactive
15,O=C(O)CCCCC(=O)O,inactive
16,CC1(C)[C@@H]2CC[C@@]1(C)C(=O)C2,inactive
17,CCOc1ccc(NC(=O)CC(C)O)cc1 (stereo not drawn),inactive
18,O=C1NC(=O)c2ccccc21,inactive
19,C/C=C/c1ccc(OC)cc1,inactive
20,Cc1ccc(O)cc1,inactive
21,c1ccc2[nH]ccc2c1,21.5 µM (active) and inactive
22,O=C(O)c1cc(N=Nc2ccc(S(=O)(=O)Nc3ccccn3)cc2)ccc1O,inactive
23,CC(C)[C@@H]1CC[C@@H](C)C[C@H]1O,inactive
24,CCCC(O)C(CC)CO (stereo not drawn),inactive
25,Cn1c(=O)c2[nH]cnc2n(C)c1=O,inactive
26,CCCN(CCC)S(=O)(=O)c1ccc(C(=O)O)cc1,inactive
27,Nc1ccc(O)c(C(=O)O)c1,inactive
28,O=C(c1ccccc1)c1ccccc1,inactive
